Assay outcomes: PubChem, several laboratories
Efflux pump inh – antifungal efflux pump inhibition, Nile Red retention; AID 485275; inhibition, % at 10 µM; S. cerevisiae Candida pump triplex; actives 0.44% (n = 330,000);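 active = plate passing quality check with inhibition over a set limit, or well fluorescence over plate mean plus 4 SD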;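 note: Nile Red retained in pooled yeast measured as flow cytometry median fluorescence; 0% = buffer negative control and 100% = Enniatin B positive control; higher means more Nile Red kept so more efflux inhibition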
Rtt109 Vps75 – C. albicans Rtt109 histone acetyltransferase inhibition; Q5AAJ8; purified Rtt109/Vps75, ThioGlo CoA-SH fluorescence, 4 h; inhibition, % at 34.9 µM; actives 0.16% (n = 330,000); AID 540336;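 active = inhibition of at least 50% in every replicate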
Target sequence (Q5AAJ8 whole entry, looked up): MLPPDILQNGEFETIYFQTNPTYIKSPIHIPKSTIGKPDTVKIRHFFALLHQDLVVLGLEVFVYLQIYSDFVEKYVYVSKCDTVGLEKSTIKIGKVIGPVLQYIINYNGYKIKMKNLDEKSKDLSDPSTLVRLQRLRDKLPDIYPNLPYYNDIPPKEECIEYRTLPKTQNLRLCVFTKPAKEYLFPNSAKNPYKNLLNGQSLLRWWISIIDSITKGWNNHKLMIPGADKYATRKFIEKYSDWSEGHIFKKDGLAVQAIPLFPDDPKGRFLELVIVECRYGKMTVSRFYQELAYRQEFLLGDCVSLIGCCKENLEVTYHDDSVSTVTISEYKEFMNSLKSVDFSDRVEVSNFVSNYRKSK
ERp5 block – blocks human ERp5 reductase activity on insulin; Q15084; inhibition, % at 9.99 µM; ERp5 insulin aggregation, absorbance 650 nm, 90 min; actives 0.05% (n = 350,000);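 active = mean replicate inhibition above about 25%, with every replicate also reaching it, limit read from the data, passing the limit was not always enough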
PvdQ inh – P. aeruginosa PvdQ acylase inhibition; actives 0.063% (n = 340,000); AID 488965; purified PvdQ acylase, fluorescence plate reader; inhibition, % at 10 µM; in the data active = inhibition above about 30%, passing the limit was not always enough;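 note: 0% = vehicle neutral wells and 100% = reference inhibitor wells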
PDI inh – inhibitors of human protein disulfide isomerase | PDI insulin aggregation turbidity, A650, 90 min | inhibition, % at 10 µM | actives 0.052% (n = 350,000) | AID 588391;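 active = mean inhibition across replicates of 30% or more, whatever share of single replicates reach that level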
An asterisk follows results filed as active; ? = inconclusive; . = no result shown; ! = a repeat was not active. Most compounds without a hit are left out; they make up all but 0.54% or so of the library.

SMILES	Efflux pump inh	Rtt109 Vps75	ERp5 block	PvdQ inh	PDI inh
CCCCOc1ccc(C(=O)NCC(=O)NC2CC2)cc1	.	-27.4	3.0	-7.6	0.1
COc1ccc(/C=N/NC(=O)c2cccc([N+](=O)[O-])c2)cc1OC	0.0	26.4	-0.3	2.9	11.1
CN(CC(=O)Nc1ccc(F)cc1)C(=O)COc1ccccc1Cc1ccccc1	-0.1	50.8*	11.8	7.7	-4.7
CNC(=O)c1cccc(NC(=O)c2cc(-c3ccccc3)nc3c2cnn3C(C)C)c1	0.5	12.6	-10.6	-3.5	-8.3
COc1ccc2c3c([nH]c2c1)[C@@H](CO)N(C(=O)Nc1ccc(F)cc1)CC31CCN(S(C)(=O)=O)CC1	.	.	-0.5	.	.
CN(C)C(=O)[C@@H]1[C@@H](CO)[C@@H]2Cn3c(ccc(-c4ccccc4)c3=O)[C@@H]2N1Cc1ccccc1	.	.	8.1	.	.
Nc1ccccc1C(=O)/C=C/c1ccc2c(c1)OCO2	.	-0.7	1.1	-1.6	4.9
O=S(=O)(Nc1ccc(C(O)(C(F)(F)F)C(F)(F)F)cc1)c1ccc(Cl)c2nonc12	.	.	.	.	33.7*
CC(=O)c1ccc(OCc2cc(C(=O)N(C)Cc3ccccn3)no2)cc1	0.0	10.3	0.6	-13.9	21.8
CC(C)OC(=O)N(C)c1ccc(C(O)(C(F)(F)F)C(F)(F)F)cc1	0.0	55.2*	.	12.3	-2.9
CC(=O)c1ccc(N2CCN(CC(O)COC(c3ccccc3)c3ccccc3)CC2)cc1 (stereo not given)	0.1	54.7*	6.6	2.6	22.6
C#CCOCCOCCOCCNc1nc(N2CCOCC2)nc(N2CCN(C(=O)CCCCCCCCCCNC(=O)[C@H]([C@@H](C)CC)n3cc(CCCCN=C(N)N)nn3)CC2)n1	1.0	?	3.2	-10.3	6.5
Cc1ccc(O)c(C(=O)/C=C/c2ccc3c(c2)OCCO3)c1	0.1	-5.8	1.3	64.3*	3.2
CCOC(=O)c1c(C)n(-c2ccc(C)cc2)c2ccc(OCC(O)CNCC3CCCO3)cc12 (stereo not given)	-0.1	64.3*	.	-16.1	2.6
O=c1c(O[C@@H]2O[C@H](CO)C(O)C2O)c(-c2ccc(O)c(O)c2)oc2cc(O)cc(O)c12 (stereo not given in full)	0.0	-0.8	.	-9.4	41.1*
COc1ccccc1Nc1nnc(SCC2CCCCO2)s1 (stereo not given)	0.0	-7.0	2.8	-16.3	7.3
C#CCOCCOCCOCCNc1nc(N2CCN(C(=O)[C@H](CCCCN)n3cc([C@@H](N)CC(C)C)nn3)CC2)nc(N2CCN(C(=O)[C@H](Cc3cc4ccccc4[nH]3)n3cc([C@@H](N)Cc4ccc(O)cc4)nn3)CC2)n1	.	?	.	-12.6	34.5*
Fc1ccc(C2CC(c3ccco3)=NN2c2ccccc2)cc1 (stereo not given)	-0.2	-15.5	.	-30.8	-9.2
COc1ccc(CN2CC3(CCN(C(=O)C4CCOCC4)CC3)c3c(n(C)c4cc(OC)ccc34)[C@@H]2CO)cc1	.	.	-1.4	.	.
C1CCC(C(CC2CCCCN2)C2CCCCC2)CC1 (stereo not given)	-0.2	77.6*!	-6.8	-4.3	1.0
Cc1noc(C)c1NC(=O)N(C)C[C@@H]1Oc2ccc(NC(=O)c3ccncc3)cc2C(=O)N([C@H](C)CO)C[C@@H]1C	.	.	1.3	.	.
CN(Cc1ccccc1)c1ncnc2ccc(Br)cc12	0.1	2.7	.	97.5*	-6.2
CO[C@H]1CN(C)C(=O)c2cc(NC(C)=O)ccc2OC[C@H](C)N(S(=O)(=O)c2cn(C)cn2)C[C@H]1C	.	.	3.9	.	.
COc1ccccc1S(=O)(=O)N[C@@H]1CC[C@H](CC(=O)NCc2cccc(F)c2)O[C@@H]1CO	.	.	-0.1	.	.
O=C(C[C@H]1C[C@H]2c3cc(NC(=O)Nc4ccc(F)cc4)ccc3O[C@H]2[C@H](CO)O1)NC1CCCCC1	.	.	2.3	.	.
SMILES	Efflux pump inh	Rtt109 Vps75	ERp5 block	PvdQ inh	PDI inh
C[C@@H]1CN([C@H](C)CO)C(=O)c2cc(C#C[C@@H](C)O)cnc2O[C@H]1CN(C)C(=O)c1ccccc1F	.	.	2.8	.	.
O=C(C1CC1)N1CCc2cc(S(=O)(=O)NCCC3=CCCCC3)ccc21	0.0	1.1	.	-1.7	0.3
O=C(N[C@@H]1CC[C@@H](CCNC(=O)C2CCC2)O[C@H]1CO)c1ccccn1	.	.	-0.4	.	.
Cc1ccccc1Nc1nnc(SCC2CCCCO2)s1 (stereo not given)	0.0	51.3*	0.9	-2.3	-17.3
C[C@@H]1CN([C@H](C)CO)S(=O)(=O)c2ccc(C#Cc3ccccn3)cc2O[C@@H]1CN(C)C(=O)C1CC1	.	.	8.3	.	.
O=c1oc(-c2ccc(F)cc2)nc2ccsc12	0.0	-9.1	.	70.2*	2.8
O=c1c(O[C@H]2O[C@@H](CO)[C@H](O)[C@@H](O)[C@@H]2O)c(-c2ccc(O)cc2)oc2cc(O)cc(O)c12	0.2	13.4	3.8	-15.0	63.0*
CCNC(=O)NC(=O)CSc1nnc(-c2c[nH]c3ccccc23)o1	-0.2	51.0*	2.7	-0.2	2.4
Cc1ccc(C(=O)C=Cc2ccc3c(c2)OCO3)c(C)c1	.	.	9.6	.	13.3
COc1ccc(CNC(=O)COC(=O)c2ccc(S(=O)(=O)N3CCCCC3)cc2)cc1	-0.2	51.9*	2.7	5.6	-5.2
CN1C[C@@H]2[C@H](c3ccccc31)[C@H](CO)N2C(=O)c1ccccn1	.	.	5.2	.	.
Cc1cc(O)c(C(C[N+](=O)[O-])c2ccc(Cl)cc2Cl)c(=O)o1 (stereo not given)	-0.2	55.8*	3.9	10.5	4.6
CCOC(=O)Cn1c(=O)cc(C)c2ccccc21	0.0	-7.4	0.0	-3.9	2.8
